Consider 24 sequences from the OligoGym collection.
Note: reference of the scale not given here.

The first test concerns the target NOMO3. Nature of the test: pooled miR-30 sensor sort-seq; sequence = guide strand. The note with it: shRNA.
Take TATGATGTTTACATCATCGATG: the sensor-assay potency score (higher = more potent) is -0.855. Take TGTTGCAACAATGTCAGCCAGC: the sensor-assay potency score (higher = more potent) was -0.925. Turning to TTATTCATCTGCTTGACGGTGT, the sensor-assay potency score (higher = more potent) was 0.998. On the same count and under the same terms, as for TATCTGACCACAGACACTGAAC, the figure is -1.06; as for TTTGGTGCAATTTTGATGGTGA, 0.652.

The sequence TTGTCTTCTGTTTCTTGGCTTG yielded a sensor-assay potency score (higher = more potent) of -0.491.

On to TAACTCATCTACCATCTCCTGC, for which the sensor-assay potency score (higher = more potent) was -0.337.

In the case of TTATTTTGTATTTTCCAGGGAG, the sensor-assay potency score (higher = more potent) was found to be 0.546. Still for that read-out and setting: the figure for TGGAACACCATCTCCTTCGGGT is -0.53; for TTGGTGTACAGCTTTATCTCGA it is 0.0866. The same measure, in the same setting: the figure for TAACAGTGATTTTCTCTCCAGA is -0.602.

For TAAAGCTTGACCCATAACGTAG, the sensor-assay potency score (higher = more potent) was -0.74. On the same count and under the same terms, the figure for TTCACCTTCCTCATTGCCGTTT is -0.31. Same read-out and setting: as for TAGAACGCTTGCTCAAACCGGT, the figure is 0.161; as for TTGTCTCTTTGCATCTTCTGGG, -0.0196. Same read-out and setting: as for TTGATCTCCACGTCCGACTTGA, the figure is 0.49.

In a further test the target is NOTCH4. Described as above. The note with it: shRNA.
Turning to TAGGGGTACACCATGTCCCTGC, the sensor-assay potency score (higher = more potent) was 0.0292.

TTGAGCAGTTCTGTCCATCGTA came in with a sensor-assay potency score (higher = more potent) of 0.59.

With TTGGTGAGCGACGTCCGCCGGC, the sensor-assay potency score (higher = more potent) is -0.551. As for TATATAGGAAAGAACATCTTAC, the sensor-assay potency score (higher = more potent) was 0.0056. On the same count and under the same terms, as for ATATATAGGAAAGAACATCTTA, the figure is -0.0997. TTCTTGGTTCCAACTTAGGGGT gave a sensor-assay potency score (higher = more potent) of -0.898. Still for that read-out and setting: the figure for TATCTTCCTCGCATTATCGCAG is -0.574; for TTGGCTGAACAGAAGTCCCGAA it is -0.0674.
